From PubChem BioAssay (Tox21) come the findings set out here.

A short description of test [1]: qHTS assay for small molecule agonists of the p53 signaling pathway (AID 651631; calls by dose curve; note: nearly all actives have a fitted effect of over 15% in size). The method in brief:
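Quantitative high-throughput format: 4,000 p53RE-bla HCT-116 cells/well, 5 h pre-incubation, 16 h compound exposure at 37 °C, 2 h room-temperature substrate step, fluorescence intensity measured.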
(Quantitative high-throughput screening tests each substance at several concentrations.)

The nature of test [2]: qHTS assay for small molecules that induce genotoxicity in human embryonic kidney cells expressing luciferase-tagged ATAD5 (AID 651632). Note: nearly all actives have a fitted effect of over 15% in size. In a few lines:
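Increased luciferase signal from ATAD5-tagged reporter cells indicates DNA-damage-driven ATAD5 induction. HEK293T cells are treated for 16 hr at 37C before detection with Amplite.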

Test [3] is described as follows: qHTS assay for small molecule disruptors of the mitochondrial membrane potential (AID 720635). Note: potency is the fitted concentration of half-maximal effect. The method in brief: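 HepG2 cells (2,000/well) attached overnight at 37C, then took compound for 1 hr at 37C, 5% CO2. Mito-MPS dye was added for 30 min; fluorescence was read at 490/535 nm (monomers) and 540/590 nm (aggregates).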
A short description of test [4]: qHTS assay to test for compound auto fluorescence at 460 nm (blue) in HEK293 cells (AID 720678). In a few lines: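 Cells were seeded and left to adhere for 4-5 hr at 37C. Compounds were then pin-transferred. After an overnight incubation at 37C under 5% CO2, intrinsic fluorescence at 405/460 nm was measured and referenced to triamterene.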
A short description of test [5]: qHTS assay to test for compound auto fluorescence at 590 nm (red) in HEK293 cells (AID 720679). The method in brief: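 Each well held 2,000 HEK293 cells in medium containing 10% dialyzed FBS. Following 4-5 hr attachment at 37C, 23 nL test compound or DMSO was added; plates sat overnight, and red fluorescence (540/590nm) was recorded.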
A short description of test [6]: qHTS assay to test for compound auto fluorescence at 535 nm (green) in HEK293 cells (AID 720680).
Test [7] can be described thus: qHTS assay to test for compound auto fluorescence at 460 nm (blue) in HEK293 cell free culture (AID 720681). In a few lines:
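Test compounds were pinned into cell-free culture medium (DMEM with 10% FBS) and fluorescence was read directly at Ex/Em 405/460 nm. Signals were expressed as fluorescence equivalents of triamterene, with DMSO vehicle as control.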

Test [8] in a line: qHTS assay to test for compound auto fluorescence at 535 nm (green) in HEK293 cell free culture (AID 720682). The method in brief:
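Measurement is a direct plate read of green fluorescence (485 nm in, 535 nm out) after compound addition to serum-supplemented DMEM lacking cells, with fluorescein used to express intensities.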

Test [9] is described as follows: qHTS assay to test for compound auto fluorescence at 590 nm (red) in HEK293 cell free culture (AID 720683). In a few lines: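 Tox21 10K library compounds were pinned into cell-free DMEM with 10% FBS and fluorescence was read at excitation 540 nm. Activity is expressed as Rose Bengal sodium equivalency.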
The nature of test [10]: qHTS assay to test for compound auto fluorescence at 590 nm (red) in HepG2 cell free culture (AID 720684). In a few lines: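 Measured in medium alone (MEM containing 10% FBS) following pintool addition of compound; emission at 590 nm with 540 nm excitation, referenced to Rose Bengal sodium.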
The nature of test [11]: qHTS assay to test for compound auto fluorescence at 460 nm (blue) in HepG2 cell free culture (AID 720685). The method in brief:
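Compound (23 nL) or DMSO pinned into cell-free MEM with 10% FBS; blue fluorescence read at 405/460 nm excitation/emission, expressed as auto-fluorescence equivalency to triamterene.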

Test [12] in a line: qHTS assay to test for compound auto fluorescence at 460 nm (blue) in HepG2 cells (AID 720687). The method in brief: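 Cells (2,000/well in MEM with 10% FBS) attached overnight at 37 C, then were exposed to compound or DMSO for 1 hr at 37 C, 5% CO2. Fluorescence read at Ex/Em 405/460 nm, expressed as triamterene-equivalent signal.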
In test [13] the target is Glucocorticoid receptor (Homo sapiens) (UniProt P04150). The experiment in a line: qHTS assay to identify small molecule agonists of the glucocorticoid receptor (GR) signaling pathway (AID 720691; active = well fitted activation curve with a large enough effect in the signal ratio in the repeat runs, not every such curve was filed as active; the % refers to the signal ratio). The method in brief:
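Agonist mode in a HeLa line carrying a GRE-controlled beta-lactamase reporter. Compounds act for 18 h at 37 C before a 2 h room-temperature FRET substrate step and fluorescence reading.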

Test [14] shares this target. Briefly: qHTS assay to identify small molecule antagonists of the glucocorticoid receptor (GR) signaling pathway (AID 720692; active = well fitted inhibition curve with a large enough effect in the signal ratio in the repeat runs, not every such curve was filed as active; the % refers to the signal ratio). The method in brief:
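Cells plated, rested 4 h at 37 C/5% CO2; compounds in DMSO pin-transferred; dexamethasone added to 5 nM final; 18 h at 37 C; B/G FRET substrate added, 2 h room temperature; fluorescence measured.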

The nature of test [15]: qHTS assay for small molecule agonists of the p53 signaling pathway - cell viability (AID 651633; calls by dose curve;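 note: p53RE-bla HCT reporter cells with a stable beta-lactamase p53 reporter; series mostly up to about 83 µM; nearly all actives have a fitted effect of over 30% in size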). The method in brief:
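p53RE-bla cells, seeded at 4,000 per well and rested 5 h at 37 C/5% CO2, received compounds in DMSO for 16 h at 37 C. CellTiter-Glo was then added, and luminescence was read after 30 min at room temperature to gauge cytotoxicity.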

Test [16] is described as follows: qHTS assay for small molecules that induce genotoxicity in human embryonic kidney cells expressing luciferase-tagged ATAD5 - cell viability (AID 651634; calls by dose curve; note: nearly all actives have a fitted effect of over 25% in size). The method in brief:
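Cytotoxicity counterscreen in HEK293T cells bearing an ATAD5-luciferase reporter: live-cell protease activity measured by CellTiter-Fluor fluorescence after 15.5 hr compound exposure.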

Test [17] can be described thus: qHTS assay for small molecule disruptors of the mitochondrial membrane potential - cell viability (AID 720634; calls by dose curve;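 note: human HepG2 liver cancer cells; series mostly up to about 83 µM; nearly all actives have a fitted effect of over 20% in size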). The method in brief: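 After overnight attachment at 37 C, HepG2 cells received compound or DMSO vehicle for 1 hr. Viability is then taken from ATP-driven luminescence following a 30 min room-temperature CellTiter-Glo step.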
Test [18] in a line: qHTS assay to test for compound auto fluorescence at 590 nm (red) in HepG2 cells (AID 720674). The method in brief: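 Intrinsic compound fluorescence in the red window (Ex/Em 540/590 nm) is measured in attached HepG2 cells exposed for 1 hr, DMSO vehicle as baseline, benchmarked to Rose Bengal sodium.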
Test [19] in a line: qHTS assay to test for compound auto fluorescence at 535 nm (green) in HepG2 cells (AID 720675).
Test [20] can be described thus: qHTS assay to test for compound auto fluorescence at 535 nm (green) in HepG2 cell free culture (AID 720686).

A number with no mark means an inactive call. Records with an inconclusive call do not appear. The source made the active and inactive calls. Unless noted, calls come from the whole dose curve; as a rule, active = well fitted curve in the direction sought with a large enough effect in the repeat runs; inconclusive = weak or mixed curves; inactive = no such curve, though single readings can be large; an effect the other way counts as inactive or inconclusive.

Chain of Glucocorticoid receptor (Homo sapiens) (P04150 whole entry, looked up): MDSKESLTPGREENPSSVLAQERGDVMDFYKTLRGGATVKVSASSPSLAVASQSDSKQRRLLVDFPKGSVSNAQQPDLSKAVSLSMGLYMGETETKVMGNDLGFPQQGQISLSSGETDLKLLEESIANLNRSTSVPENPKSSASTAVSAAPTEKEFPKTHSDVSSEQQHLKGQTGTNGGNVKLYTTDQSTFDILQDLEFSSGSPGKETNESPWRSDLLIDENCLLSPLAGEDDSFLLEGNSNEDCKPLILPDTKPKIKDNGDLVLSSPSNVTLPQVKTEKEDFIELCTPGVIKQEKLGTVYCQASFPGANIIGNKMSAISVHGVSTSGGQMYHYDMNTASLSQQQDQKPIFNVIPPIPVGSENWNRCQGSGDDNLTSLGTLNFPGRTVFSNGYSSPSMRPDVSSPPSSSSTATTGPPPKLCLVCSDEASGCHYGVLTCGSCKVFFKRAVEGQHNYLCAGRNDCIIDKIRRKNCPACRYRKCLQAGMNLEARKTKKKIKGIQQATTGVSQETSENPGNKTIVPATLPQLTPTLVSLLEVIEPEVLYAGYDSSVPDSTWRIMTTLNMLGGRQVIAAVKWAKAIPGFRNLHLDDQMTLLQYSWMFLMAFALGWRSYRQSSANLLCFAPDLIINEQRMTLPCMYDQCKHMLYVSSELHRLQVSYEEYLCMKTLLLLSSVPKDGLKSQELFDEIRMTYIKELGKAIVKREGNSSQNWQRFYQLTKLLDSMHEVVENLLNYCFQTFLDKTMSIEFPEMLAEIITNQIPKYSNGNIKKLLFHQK

`Cc1ccc(C(C)NC(=O)[C@@H](NC(=O)OC(C)C)C(C)C)cc1` (stereo not given in full): the outcome in test [1], in [2], in [4], in test [5], in test [6] and in test [7] was inactive. Moreover, the call in [8], in test [9], in test [10], in test [11], in test [12] and in test [14] was inactive. Moreover, the Potency entry in test [3] and in test [13] was “inactive” each time.

For the compound `CCCCCC(C)O` (stereo not given), the call in test [2], in test [15], in test [17], in test [18], in test [19] and in [4] was inactive. Besides, the compound was called inactive in test [5], in test [6], in test [7], in test [8], in test [9] and in test [10]. Moreover, the compound was called inactive in test [11], in test [20] and in [12]. For the same compound, the Potency entry in test [16], in test [3] and in test [13] was “inactive” in each case.

For `CCCc1ccc(O)cc1`, the compound was called inactive in test [1], in [2], in test [18], in [19], in test [4] and in [5]. Also, the compound was classed as inactive in [6], in test [7], in test [9], in test [10], in [11] and in test [20]. The compound was classed as inactive in [12]. Further, the Potency in test [3] was 54.5 µM (active). In [13], the Potency result was “inactive”.

Take `CCO[Si](CC)(OCC)OCC`: the call in test [1], in test [2], in test [17], in [18], in test [19] and in test [4] was inactive. Further, the compound was called inactive in test [5], in [6], in [8], in test [9], in [10] and in test [11]. For the same compound, the compound was called inactive in test [20] and in [12]. The Potency entry in test [16] is “inactive”. In test [3], the Potency is 61.1 µM (active).

Consider `CCCCC1CCC(O)CC1` (stereo not given), for which the compound was classed as inactive in test [1], in [2], in test [18], in [19], in test [4] and in test [5]. The result in test [6], in [7], in [9], in test [10] and in test [12] was inactive. Besides, the Potency result in test [16], in test [3] and in test [13] was “inactive” each time.

Regarding `Cc1ccc2c(c1)C(=O)c1ccccc1C2=O`, the result in test [1], in test [18], in test [19], in test [4], in [5] and in test [6] was inactive. For the same compound, the compound was called inactive in [7], in test [8], in [9], in test [10], in test [11] and in test [20]. Further, the outcome in test [12] was inactive. The Potency result in [16] and in test [13] was “inactive” throughout. In addition, the Potency in test [3] was 6.09 µM (active).

`COC(=O)CCCCC(=O)O`: the outcome in test [1], in test [2], in [15], in [19], in test [4] and in test [5] was inactive. Moreover, the result in test [6], in test [7], in test [8], in test [9], in [10] and in test [11] was inactive. For the same compound, the call in [20], in [12] and in test [14] was inactive. The Potency entry in [13] is “inactive”.

For `c1ccc(B(c2ccccc2)c2ccccc2)cc1`, the compound was classed as inactive in [1], in test [15], in test [18], in test [4], in test [5] and in test [6]. For the same compound, the result in test [7], in test [8], in test [9], in [10], in test [11] and in [20] was inactive. In addition, the outcome in [12] was inactive. Besides, the Potency result in test [16] and in test [13] was “inactive” each time. Further, the Potency in test [3] was 61.1 µM (active).
